Screening results: PubChem BioAssay, Center for Chemical Genomics, University of Michigan
The sample as a whole holds a higher share of hits than the screen did.
Dicer inh: inhibitors of Dicer pre-microRNA processing, primary screen, biochemical, cat-ELCCA, chemiluminescence. Endoribonuclease Dicer (Homo sapiens), Q9UPY3. 47,000 compounds, 6% hits. AID 1347074, 2019. cat-ELCCA pre-miR-21 Dicer processing; hits give high values. z-score at 25 µM; in the data active means z-score above about 3, passing the limit was not always enough;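 further: plate controls were vehicle for no effect and no enzyme for full effect; higher signal means more uncleaved substrate so more Dicer inhibition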
* hit, by the source's call.

SMILES	Dicer inh
Brc1cn[nH]c1/C=N/Nc1nc(-c2ccccc2)cs1	3.2*
Cc1ccc(Oc2c(C(F)(F)F)oc3c(CN4CCOCC4)c(O)ccc3c2=O)cc1	-0.41
O=C(O)c1cc2n(n1)C(C(F)(F)F)CC(c1ccc(Cl)cc1)N2 (stereo not given)	1.7
FC(F)(F)c1cccc(CSc2ncc(C(F)(F)F)cc2C(F)(F)F)c1	3*
CCOC(=O)N1CCN(S(C)(=O)=O)CC1	3.5*
CCSc1nc2c(c(=O)n1C)C1(CCCC1)Cc1ccccc1-2	6.2*
FC(F)(F)c1nc2ccc(Cl)cc2[nH]1	1.2
CC(CC(=O)Nc1ccc(Cl)cc1)S(=O)(=O)c1ccc(Cl)cc1 (stereo not given)	-0.75
COC(=O)Cn1cnc(=O)c(C#N)c1C	3.4*
CCCCOc1ccc(C2c3c(oc4ccccc4c3=O)C(=O)N2c2nnc(C)s2)cc1OC (stereo not given)	-0.07
CSc1nc(C=Nc2ccccc2)c(O)n1Cc1ccccc1Cl	5.1*
CCOC(=O)C1=C(C)Nc2nc3ccccc3n2C1/C=C/c1ccccc1 (stereo not given)	3.8*
Cc1cc(-c2ccccc2)nc2oc(C(=O)N/N=C/c3ccc(Cl)cc3Cl)c(N)c12	0.42
Cc1cc(C)nc(SCC(=O)Nc2ncc3c(n2)CCCC3=O)n1	-0.46
COc1ccc2c(=O)cc(-c3ccccc3)oc2c1	-0.36
CN1C2C=C(N(CCc3c[nH]c4ccccc34)C(=O)c3ccccc3)CC1CC2 (stereo not given)	0
COc1ccc(OC)c([N+](=O)[O-])c1N1CCOCC1	-0.37
O=C(O)C1=C(C(=O)Nc2ccccc2)CCCC1	0.14
CCc1[nH]c(=S)c(C#N)c(C(F)(F)F)c1C	0.09
Cc1ccc(-c2cc(=O)n(-c3nc4ccccc4[nH]3)[nH]2)cc1	-0.75
Cn1c2c(c(=O)n(C)c1=O)CN(CCCCCCO)CN2	-2.1
CN1CCN(/C=N/c2ncc(C(F)(F)F)cc2Cl)CC1	-0.33
Cc1ccc(N2C(=O)C3C(c4ccccc4)OC4(C(=O)c5ccccc5C4=O)C3C2=O)cc1Cl (stereo not given)	-0.12
COc1ccc(C2C3CCc4ccccc4C3=NN2CCOC(=O)C2CC2)cc1 (stereo not given)	4.8*
CN1CCN(c2ncnc3sc4c(c23)CCCC4)CC1	3.1*
SMILES	Dicer inh
Cn1c(-c2ccc(-c3nc4ccccc4[nH]3)cc2)nc2cc(N)ccc21	4.7*
CC(C)(C)CC(C)(C)NC(=O)C(C)(C)C	-0.4
CC1=C(C(=O)OCCOC(C)C)C(c2ccc(C)o2)C2=C(CCCC2=O)N1 (stereo not given)	-0.28
O=C1CC(c2ccco2)CC2=C1C(c1cccnc1)n1c(nc3ccccc31)N2 (stereo not given)	0.79
Cc1ccc(-c2nnc3c4ccccc4c(C)nn23)cc1S(=O)(=O)NC(C)(C)C	1.1
O=S(=O)(NCCc1ccccn1)c1ccc2c(c1)OCCCO2	0.54
Cc1cc(C)nc(NS(=O)(=O)c2ccc(NC(=O)Nc3cscc3-c3ccccc3)cc2)n1	7.3
O=C(O)c1nn2c(c1Br)NC(c1ccccc1)CC2C(F)(F)F (stereo not given)	-0.34
Cc1ccc(C)n1-c1ccsc1C(=O)NNC(=O)/C=C/c1ccccc1	0.01
CC(=O)Oc1ccc2occ(C(=O)c3ccc(Cl)cc3)c2c1	5.8
CCOc1cc(C2N=C(N)Nc3nc4ccccc4n32)ccc1O (stereo not given)	2.4
O=C1C(=O)N(Cc2ccc(Cc3ccc(CN4C(=O)C(=O)c5ccccc54)cc3)cc2)c2ccccc21	-1.3
COc1ccccc1NC(=O)CSC1=NCCS1	4.2*
COC(=O)c1c(C)oc2ccc(OC(=O)N3CCOCC3)cc12	5.7*
Cn1c(CNc2nc3ccccc3n2CCN2CCCCC2)nc2ccccc21	-0.42
c1ccc(CN2CN(CC3CCCO3)c3nc4ccccc4n3C2)cc1 (stereo not given)	-1.6
CCC(OC(=O)c1cn(CC)c2nc(C)ccc2c1=O)C(=O)Nc1sc2c(c1C(N)=O)CCCC2 (stereo not given)	1
Cc1ccc(OC(=O)c2ccc(Cl)cc2[N+](=O)[O-])c([N+](=O)[O-])c1	2.5
Cc1cc(C)c2[nH]c(C(=O)NCc3ccccc3)cc2c1	-0.18
CC1=C(C(=O)OCc2ccccc2)C(c2cccc(Cl)c2)C2=C(CCCC2=O)N1 (stereo not given)	0.29
N#Cc1c(NC(=O)CSc2nnnn2-c2ccccc2)sc2c1CCCC2	-1.4
Nc1nc(NC(=O)CCCC(=O)O)nn1-c1ccccc1	16*
O=C(O)Cc1csc(Nc2ccccc2)n1	2.3
CS(=O)(=N/C=C(\C#N)C(=O)c1ccc(Cl)cc1)c1ccc(C(F)(F)F)cn1 (stereo not given)	0.87
CCOC(=O)c1nc(Nc2ccc(N3CCCC3)cc2)c2ccccc2n1	2.1
SMILES	Dicer inh
O=C1C2C(c3ccccc3)OC3(C(=O)c4ccccc4C3=O)C2C(=O)N1c1cccc(F)c1 (stereo not given)	1.1
Cn1c2c(c(=O)n(C)c1=O)CN(CCc1ccccc1)CN2	-3.7
COC(=O)C1=C(C)NC2=C(C(=O)CC(c3ccccc3)C2)C1c1cccnc1 (stereo not given)	0.96
O=C(c1nn2c(C(F)(F)F)cc(-c3ccccc3)nc2c1Br)N1CCOCC1	-0.52
Cc1nc(C(=O)N/N=C/c2[nH]ncc2Cl)cs1	-0.33
COc1ccc2c(c1)C(C)=CC(C)(C)N2C(=O)CSc1nnc(C)s1	-1.9
COc1cccc(/C=N/NC(=O)C2CCCN(C(=S)NNC3CC4C=CC3C4)CC2)c1O (stereo not given)	3.7*
Cc1cc(C(=O)N2CCN(C(c3ccccc3)c3ccccc3)CC2)nn1C	0.27
CCNc1nc(SCC(C)=O)nc2sc3c(c12)CCC(C)C3 (stereo not given)	-0.76
CC1=CC(C)C2(CO)COC(c3ccc4c(c3)OCO4)C1C2C (stereo not given)	-1.3
COc1ccc(N2C(=O)CSC2c2ccc(Br)cc2)cc1 (stereo not given)	1.3
Cc1cn(CCC(=O)Nc2ccc(F)cc2)c2ccccc12	1.1
CCCCSc1sc(C(=O)OC)c(-c2ccc(Cl)cc2)c1C#N	-0.82
Nc1ccc(-c2nc3ccccc3s2)cc1	2.9
COc1ccc(C2CC(=O)C3=C(C2)NC(C)=C(C(=O)OCC(C)C)C3c2ccc(F)cc2)cc1 (stereo not given)	5.2
CC(=O)Oc1ccc2c(c1)C(C)=CC(C)(C)N2C(C)=O	1.1
FC(F)(F)c1c2c(nc3cc(-c4ccco4)nn13)CCC2	-0.19
c1ccc(Sc2ncnc3sc4c(c23)CCCC4)cc1	-1.3
COC(=O)C1=C(C)Nc2nc3ccccc3n2C1c1sccc1C (stereo not given)	-0.1
CC12CN3CC(C)(CN(C1)C3c1ccccc1Cl)C2 (stereo not given)	0.7
Clc1ccccc1CSC1=NCCCN1C1CCCCC1	0.5
Cn1c(SCC#N)nnc1-c1ccc(C(C)(C)C)cc1	-1.5
C=C(C)Cc1c(COC)nc(SCC(=O)C(C)(C)C)[nH]c1=O	1.8
COc1cccc2c1c(NS(=O)(=O)c1cc(Cl)sc1Cl)nn2C	-2.9
Cc1nn(C2c3ccccc3Oc3ccccc32)c(=S)s1	-0.15
SMILES	Dicer inh
Cc1cccc2nc(-c3ccno3)oc(=O)c12	1.3
Cc1oc2cc(O)ccc2c(=O)c1-c1ccc2c(c1)OCCO2	5.5*
Cc1cnc(NS(=O)(=O)c2ccc(F)cc2)c(Br)c1	0.99
COc1cccc(SCC(=O)NCCSCc2ccco2)c1	-0.15
O=C1CC(c2ccccc2)CC2=C1C(c1cccs1)Nc1ccccc1N2 (stereo not given)	-0.49
Cc1c2occ(-c3ccc(F)cc3)c2cc2c1oc(=O)c1ccccc12	4.2*
Cc1ccc(CSc2nc(C(=O)C(F)(F)F)c3ccccn23)cc1	1.3
Cc1ccc2occ(C3Nc4ccccc4NC4=C3C(=O)CC(c3ccccc3Cl)C4)c(=O)c2c1 (stereo not given)	2.3
